In PubChem BioAssay (NCATS):
Results filed as inconclusive are left out. Calls of active or inactive are those of the source. Unless noted, the call rests on the fitted dose curve.

Legend:
[1] = target: Cytochrome P450 1A2 (Homo sapiens) (UniProt P05177); assay: p450-cyp1a2 (AID 410)
Outline: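 O-Demethylation of luciferin 6' methyl ether by human CYP1A2 is monitored as luciferase luminescence. Substrate sits at Km (100uM); enzyme is 20nM. Values are scaled to 57 uM furafylline as maximal inhibition.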

[2] = target: Glucocorticoid receptor (Homo sapiens) (UniProt P04150); assay: GR-GFP Redistribution (AID 450;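 active means compounds whose dose series gives a full or clear partial fitted curve of increased nuclear translocation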; further: potency means the concentration at half of the fitted maximal effect)
Glucocorticoid receptor (Homo sapiens), sequence (P04150 whole entry, looked up, the tested form may be a part): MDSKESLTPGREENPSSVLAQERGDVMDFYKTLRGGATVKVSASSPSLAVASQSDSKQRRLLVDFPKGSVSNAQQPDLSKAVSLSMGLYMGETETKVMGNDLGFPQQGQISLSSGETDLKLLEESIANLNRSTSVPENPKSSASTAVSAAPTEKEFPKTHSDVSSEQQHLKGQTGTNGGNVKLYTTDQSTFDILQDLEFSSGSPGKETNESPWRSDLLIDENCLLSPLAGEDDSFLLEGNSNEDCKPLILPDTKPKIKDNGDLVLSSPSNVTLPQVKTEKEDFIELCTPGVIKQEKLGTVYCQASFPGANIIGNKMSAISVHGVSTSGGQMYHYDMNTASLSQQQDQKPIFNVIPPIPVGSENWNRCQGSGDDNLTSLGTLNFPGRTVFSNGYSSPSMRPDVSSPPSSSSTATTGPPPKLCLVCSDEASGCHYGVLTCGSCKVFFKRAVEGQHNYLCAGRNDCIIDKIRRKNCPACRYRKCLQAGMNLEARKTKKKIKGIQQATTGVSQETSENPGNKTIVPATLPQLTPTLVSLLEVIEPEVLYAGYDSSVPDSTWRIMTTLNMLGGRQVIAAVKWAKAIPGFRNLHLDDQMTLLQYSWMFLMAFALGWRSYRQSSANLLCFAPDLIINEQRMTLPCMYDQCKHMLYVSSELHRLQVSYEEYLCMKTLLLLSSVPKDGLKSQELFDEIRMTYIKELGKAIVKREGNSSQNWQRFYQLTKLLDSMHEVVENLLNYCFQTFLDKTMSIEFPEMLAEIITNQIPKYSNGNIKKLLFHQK

[3] = target: Glucocorticoid receptor (Homo sapiens) (UniProt P04150); assay: GR-EFC Redistribution (AID 451); details: CHO-K1 GR-EFC translocation, beta-gal luminescence, 2 h; further: potency means the concentration at half of the fitted maximal effect
Outline: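 Translocation of GR-ED fusion to nuclear EA restores b-gal, read by luminescence after 1 h room-temperature detection. Engineered CHO-K1 biosensor cells, 1,000/well, exposed 2 h at 37 C to titrations up to 46 uM final.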

[4] = target: Mitogen-activated protein kinase 10 (Mus musculus) (UniProt Q61831); assay: JNK3 AlphaScreen Assay (AID 530; active means well fitted curve in either direction with a large enough effect, not every such curve was filed as active;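 further: kinase came from lysate of stimulated human HepG2 cells; signal reports phosphorylation of biotinylated GST-cJun 1-79 at Ser73 with 10 µM ATP; series mostly up to about 57 µM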)
Outline: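 qHTS titrations with 15 min compound pre-incubation before adding ATP (10 uM final). Read-out: AlphaScreen of Ser73-phosphorylated biotin-GST-cJun using HepG2 lysate JNK3 activated by IL-1β and TNFα.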

[5] = target: 3',5'-cyclic-AMP phosphodiesterase 4B (Homo sapiens) (UniProt Q07343); assay: qHTS Assay for Inhibitors of PDE-IV (AID 607; active means well fitted activation curve with a large enough effect in the main read-out, with a control signal flat, not every such curve was filed as active)
3',5'-cyclic-AMP phosphodiesterase 4B (Homo sapiens), sequence (Q07343 whole entry, looked up): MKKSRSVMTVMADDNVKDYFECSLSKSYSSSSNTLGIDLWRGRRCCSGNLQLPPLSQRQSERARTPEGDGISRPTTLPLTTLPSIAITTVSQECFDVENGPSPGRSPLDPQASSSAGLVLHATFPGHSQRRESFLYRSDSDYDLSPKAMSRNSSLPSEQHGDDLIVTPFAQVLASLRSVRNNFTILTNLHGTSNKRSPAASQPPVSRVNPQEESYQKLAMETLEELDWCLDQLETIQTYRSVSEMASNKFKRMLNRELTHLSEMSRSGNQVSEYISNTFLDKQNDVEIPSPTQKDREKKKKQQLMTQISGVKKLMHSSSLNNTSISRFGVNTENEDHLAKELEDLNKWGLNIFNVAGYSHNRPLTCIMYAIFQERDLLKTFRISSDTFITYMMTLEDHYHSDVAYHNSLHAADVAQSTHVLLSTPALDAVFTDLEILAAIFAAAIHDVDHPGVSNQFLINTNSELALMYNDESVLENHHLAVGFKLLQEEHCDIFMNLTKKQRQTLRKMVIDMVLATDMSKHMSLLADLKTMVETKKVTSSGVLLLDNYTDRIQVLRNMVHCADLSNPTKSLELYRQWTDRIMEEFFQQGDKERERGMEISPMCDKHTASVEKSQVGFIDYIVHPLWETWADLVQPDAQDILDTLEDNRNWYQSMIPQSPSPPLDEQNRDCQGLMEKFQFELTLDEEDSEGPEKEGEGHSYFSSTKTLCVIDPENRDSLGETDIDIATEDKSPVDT
Outline: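 Cell-based read-out of cAMP via a modified cyclic nucleotide-gated channel and membrane potential dye (535/590 nm) in HEK293 cells expressing PDE4 endogenously. Compounds tested up to 22.9 uM final; 100 uM RO 20-1724 reference.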

[6] = target: Cytochrome P450 2D6 (Homo sapiens) (UniProt P10635); assay: qHTS Assay for Inhibitors and Substrates of Cytochrome P450 2D6 (AID 891; active means well fitted inhibition curve with a large enough effect;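 further: luciferin methyl ether substrate demethylated by CYP2D6 with NADPH regeneration; nearly all actives have a fitted effect of over 60% in size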)
Cytochrome P450 2D6 (Homo sapiens), sequence (P10635 whole entry, looked up): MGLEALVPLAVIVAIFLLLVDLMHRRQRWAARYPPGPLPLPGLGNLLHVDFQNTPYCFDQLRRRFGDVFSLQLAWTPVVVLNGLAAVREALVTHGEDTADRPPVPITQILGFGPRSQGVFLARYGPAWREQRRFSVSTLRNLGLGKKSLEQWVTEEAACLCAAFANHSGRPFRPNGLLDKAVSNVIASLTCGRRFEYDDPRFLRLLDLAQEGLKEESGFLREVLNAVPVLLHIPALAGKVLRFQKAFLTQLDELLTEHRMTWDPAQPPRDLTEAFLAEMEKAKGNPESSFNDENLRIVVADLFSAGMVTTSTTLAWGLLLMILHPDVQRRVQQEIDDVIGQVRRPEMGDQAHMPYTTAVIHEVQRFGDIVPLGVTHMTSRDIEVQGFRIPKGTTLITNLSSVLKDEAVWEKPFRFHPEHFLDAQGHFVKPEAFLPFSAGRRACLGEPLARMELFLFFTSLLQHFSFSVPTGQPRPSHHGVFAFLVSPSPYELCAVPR
Outline: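 Luminescent read-out of luciferin formed by 5 nM human CYP2D6 demethylating 30 uM Luciferin-ME EGE (Km level) over 60 min at room temperature after NADPH regeneration addition. Data normalized to full inhibition by 1.43 uM quinidine.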

Measured: Potency

Cytochrome P450 1A2 (Homo sapiens), sequence (P05177 whole entry, looked up): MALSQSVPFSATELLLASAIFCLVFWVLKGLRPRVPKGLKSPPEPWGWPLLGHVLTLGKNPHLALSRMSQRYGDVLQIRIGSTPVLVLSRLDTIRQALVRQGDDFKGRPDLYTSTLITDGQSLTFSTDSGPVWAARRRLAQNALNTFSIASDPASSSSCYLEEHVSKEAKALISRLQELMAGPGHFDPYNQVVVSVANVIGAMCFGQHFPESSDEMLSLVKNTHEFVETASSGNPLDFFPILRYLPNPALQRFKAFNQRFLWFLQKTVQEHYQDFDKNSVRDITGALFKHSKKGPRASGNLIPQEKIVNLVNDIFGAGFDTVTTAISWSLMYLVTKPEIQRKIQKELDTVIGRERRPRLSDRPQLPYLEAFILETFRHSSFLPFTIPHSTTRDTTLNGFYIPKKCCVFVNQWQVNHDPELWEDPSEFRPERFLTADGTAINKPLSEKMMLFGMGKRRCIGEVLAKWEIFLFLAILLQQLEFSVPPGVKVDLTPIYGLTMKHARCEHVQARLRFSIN

CCCCCCCCCCCCCCCCOC[C@@H](COCC(F)(F)F)OP(=O)(O)OCO
inactive: [1] | [2] > 46 µM | [3] > 46 µM | [4] | [5] | [6]
